Data reported in PubChem BioAssay (NCI).
This is part of a sample that, as a whole, favours compounds with a hit. Of some 83,000 tested, about 20% had one in any assay.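 Activity criterion: percent growth below 10, measured after cells in 96-well plates were exposed to a single compound concentration for 48 hours.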 Unmarked numbers belong to inactive results. Active and inactive are the calls of the source.

system: LOX IMVI melanoma; test: NCI-60 one-dose screen, 48 h (100 = growth as untreated, 0 = no growth, -100 = all killed); settings: 10 µM unless noted
Description: Growth inhibition of the LOX IMVI human tumor cell line is measured as a screen for anti-cancer activity. Cells are grown in 96 well plates and exposed to the test compound for 48 hours. Compounds are tested at a single concentration, which is 10^-5 M for most compounds. The reported endpoint is percent growth (GI% or GIPRCNT), where numbers from 0 - 100% represent growth inhibition, and numbers from -100% - 0 represent cell death. For example, a value of 40 represents 60% growth inhibition. A value of 0 means no net growth occurred over the course of the experiment. A value of -40 indicates 40% of cells at the beginning of the experiment died by the end of the experiment. A value of -100 means all cells are dead at the end of the experiment.
NCI-60 Human Tumor Cell Lines Screen was performed using the standard one-dose NCI protocol, which is described in more detail at https://dtp.cancer.gov/discovery_development/nci-60/default.htm.
Compounds with GIPRCNT values below 10 were considered active. Activity score was based on GIPRCNT using the following formula: […]
Score is 0 for GIPRCNT values of 100 or above, 50 for GIPRCNT values of 0, and 100 for GIPRCNT values of -100.

SMILES | growth
Oc1cccc(-c2nc(N3CCOCC3)c3c4c(sc3n2)CCCC4)c1 | 50%
CCOC(=O)c1sc(Nc2ccc(Cl)cc2)nc1C | 9.91% (active)
CC(C)(CCCN=C(N)Nc1ccc(Cl)cc1)c1ccc(F)cc1 | 57.8%
C#CCOc1ccc2ncnc(N3CCC(NC(=O)CCl)CC3)c2c1 | 78.1% [8.25 µM]
CN(C)c1ccc(NC(=O)c2ccc(/C=C/C(=O)c3ncc[nH]3)cc2)cc1 | 14.7%
c1ccc(Cn2cc(-c3nc4ccccc4s3)c3cccnc32)cc1 | 99.3%
Cc1ccc(C2=NN3C(C2)c2cc(Br)ccc2OC32CCN(Cc3ccccc3)CC2)o1 (stereo not given) | 94.4%
Cn1cc(-c2nonc2-c2c[nH]c3ccc(F)cc23)c2cccnc21 | 85.3%
COc1cc2c(cc1O)CC[C@@H]1[C@@H]2CC[C@]2(C)[C@@H](OCCCN(C)C)CC[C@@H]12 | -91.5% (active)
O=c1oc2c(C(F)(F)F)cccc2cc1-c1csc(Nc2ccc(OCCF)cc2)n1 | 19.7%
c1ccc(CCNc2ncnc3[nH]ncc23)cc1 | 89.1%
COc1cc2nc(N3CCCC3)nc(NCC3CCCCC3)c2cc1OC | -92.8% (active)
CSc1nc(-c2cccc(NC(=O)CCl)c2)c(C#N)c(=O)n1C | -91.6% (active)
Cn1c(NCCc2ccc(O)c(O)c2)nc2c1c(=O)n(Cc1ccc(Cl)c(Cl)c1)c(=O)n2C | 86.5%
Cc1cc(N2CCCCCC2)nc(NC2CCCC(Nc3ccnc4cc(Cl)ccc34)C2)n1 (stereo not given) | -93.1% (active)
COc1cccc2c1C(=O)c1c(O)c3c(c(O)c1C2=O)C[C@](O)(C(=O)CO)C[C@H]3O[C@@H]1C[C@@H](NC(=O)CCCCCN(C)C2(c3ccc(F)cc3)CC3CCC2C3)[C@H](O)[C@@H](C)O1 (stereo not given in full) | -90.5% (active)
O=c1nc2oc3ccc4ccccc4c3cc-2s1 | 33.5%
Cc1cc(C)nc(SC2=C(Nc3cccc(Cl)c3)C(=O)N(Cc3ccccc3)C2=O)n1 | 67.6% [30 µM]
COc1ccc(-c2nc3ccc(-c4nc5ccc(N6CCN(c7ccc(F)cc7)CC6)cc5[nH]4)cc3[nH]2)cc1OC | 37.1%
Cc1ccc(-c2onc3c(=O)[nH]nc(-c4ccccc4)c23)cc1 | 37.6%

SMILES | growth
O=C(N=Nc1c(O)[nH]c2ccc(Br)cc12)c1cc(-c2ccccc2)on1 | 94.8%
COc1ccc(S(=O)(=O)N2CCCCC2)cc1NC(=O)c1[nH]c(C)c2c1CCCCC2=O | -56.6% (active)
O=C1/C(=C/C(Cl)=C/c2ccccc2)SC(=S)N1CCc1ccc(O)cc1 | -79.2% (active)
O=C(COc1cccc(/C=C2\COc3ccccc3C2=O)c1)Nc1nccs1 | -96.8% (active)
COc1cccc(/C=N/NC(=O)c2ccccc2Nc2ccnc(C(F)(F)F)c2)c1O | 4.88% (active)
CCOc1cc2ncc(C#N)c(Nc3ccc(OCc4cccc(F)c4)c(Cl)c3)c2cc1NC(=O)CCCCC1CCSS1 (stereo not given) | 79.5%
COc1ccc(/C=C/C(=O)c2cc(O)ccc2O)cc1 | 103%
COc1ccc(-c2n[nH]nc2-c2csc3ccccc23)cc1OC | 24.2%
O=C1NC(=S)NC(=O)C1CC(=O)n1c(-c2ccccc2)nc2ccccc21 | 88.7%
COc1cc(-c2nc3ccccc3[nH]2)ccc1OCc1nnc(-c2ccc(CC(C)C)cc2)o1 | 103%
CC[C@]1(O)C[C@@H]2CN(CCc3c([nH]c4ccccc34)[C@@](C(=O)OC)(c3cc4c(cc3OC)N(C)[C@H]3[C@@](O)(C(N)=O)[C@H](O)[C@]5(CC)[C@@H]6C[C@@H]6CN6CC[C@]43[C@@H]65)C2)C1 | 18.3%
N#Cc1nnn(-c2ccc(S(N)(=O)=O)cc2)c1NC(=O)CCl | 94.6%
CC(=O)Oc1ccc(Cl)cc1CN(C(C)=O)C1CCCCC1 | 114%
COc1ccc(CN2c3ccccc3Oc3ccccc32)cc1F | 59%
C[n+]1ccccc1/C=C/c1ccc2cccc(O)c2n1 | 104%
CCCCCCCCCCCCC[N+](C)(C)Cc1ccccc1 | -88.3% (active)
COc1cc(-c2nn(-c3ccc(C)cc3)cc2C(=O)O)ccc1O | 86%
CCCOc1cc2ccccc2cc1C(=O)Nc1nc(NC)c2c(ccc3nccc32)[nH]1 | -81% (active)
N#Cc1c(-c2ccc(Cl)cc2)nc(N/N=C/c2cccc(Br)c2)nc1N1CCOCC1 | 79.8%
O=C(/C=C/c1ccc(C(F)(F)F)cc1)Nc1ccc(C=C2c3ccccc3C(=O)c3ccccc32)cc1 | 76.7%
